The values below come from PubChem BioAssay (Tox21).

SMILES strings stand for the structures. Results filed as inconclusive are left out. Active and inactive are the calls of the source. Calls follow the shape of the dose curve; as a rule, active = well fitted inhibition curve with a large enough effect in the signal ratio in the repeat runs (not every such curve was filed as active); inconclusive = weak or mixed curves, or effect the other way; inactive = flat fitted curve, though single readings scatter; the % refers to the signal ratio.
% is scaled to controls: 0 for no effect and ±100 for the full control effect.

The nature of the assay: cAMP Responsive Elements (CRE) small molecule antagonists, cell-based qHTS assay (AID 1963591). As to conditions: CRE-bla HEK293T, beta-lactamase FRET ratio; series mostly up to 92.4 µM; activity change, negative = inhibition: at the top concentration. From the text: U.S. Tox21 Program National Center for Advancing Translational Sciences [NCATS] Division of Preclinical Innovation [DPI] U.S. Environmental Protection Agency [EPA] National Institutes of Environmental Health Sciences [NIEHS] National Toxicology Program [NTP] U.S. Food and Drug Administration [FDA] Tox21 Assay Overview: CREB (cyclic-AMP Responsive Element Binding Protein) is a cellular transcription factor. It binds to certain DNA sequences called cAMP Responsive Elements (CRE) and regulates the transcription of the genes. […] This cell line can be used to find agonists/antagonists of the cyclic AMP signaling pathway. The activation of the report gene under culture conditions can be detected by fluorescence intensity. This cell line has been used to screen the Tox21 10K compound library to […].
Tox21 Assay Protocol Summary: CRE-bla Hek 293T cells were suspended in assay medium (DMEM containing 10% dialyzed FBS, 0.1 mM NEAA, 1 mM sodium pyruvate and 25 mM HEPES) and dispensed at 2,000 cells/4 uL /well into 1536-well black wall/clear bottom plates using a Multidrop Combi (ThermoFisher Scientific, Waltham, MA) dispenser. After the assay plates were incubated at 37 C/5% CO2 for 18 hrs, 23 nL of compounds dissolved in DMSO, positive controls or DMSO only was transferred to the assay plate by a pintool workstation (Kalypsys, San Diego, CA), followed by addition of 1 […] uL of 1.25uM NKH477 (0.25 uM as final concentration) in assay medium using a Flying Reagent Dispenser (Aurora Discovery, San Diego, CA). The plates were incubated at 37 C and 5% CO2 for 3 hrs. Then 1 uL of LiveBLAzer B/G FRET substrate (Invitrogen, Carlsbad, CA) was added to each well using Bioraptr Flying Reagent Dispenser (FRD, Aurora Discovery, San Diego, CA). The plates were incubated at room temperature for 2 h.
(Quantitative high-throughput screening tests each substance at several concentrations.)
With `NC/C=C/C(=O)O`, the “activity change, negative = inhibition” value is -0.134% [at 42.4 µM] (inactive).

In the case of `FC(F)(F)C(Cl)(Cl)Cl`, the “activity change, negative = inhibition” value is -1.82% (inactive).

For the compound `Nc1c(Br)cc([N+](=O)[O-])cc1Br`, the “activity change, negative = inhibition” value is 2.93% (inactive).

For `CCO[Si](C)(OCC)OCC`, the “activity change, negative = inhibition” value was -10.4% (inactive).

Take `C/C(=N\O)[C@@H](C)NCC(C)(C)CN[C@H](C)/C(C)=N/O`: the “activity change, negative = inhibition” value was -0.569% [at 42.4 µM] (inactive).

On to `Cc1ccc(S(=O)(=O)NC(=O)NC2CCCC2)cc1`, for which the “activity change, negative = inhibition” value was -2.99% [at 42.4 µM] (inactive).

For the compound `CCC(C)CO` (stereo not given), the Potency entry was “inactive”.

Regarding `O=C(O)/C=C/C(=O)O`, the Potency entry is “inactive”.

Take `CCC(=O)OC(C)(C)C1CC=C(C)CC1` (stereo not given): the “activity change, negative = inhibition” value was -1.83% (inactive).

With `CC(N)CN` (stereo not given), the “activity change, negative = inhibition” value was 2.01% (inactive).

`C(/C=C/C=C/Nc1ccccc1)=Nc1ccccc1`: the “activity change, negative = inhibition” value was -2.1% (inactive).

`CCOC(=O)CC(C)=O`: the “activity change, negative = inhibition” value is 1.53% (inactive).

Consider `CCOC(=O)n1ccn(C)c1=S`, for which the Potency entry is “inactive”.

In the case of `OCC1(CO)COCOC1`, the “activity change, negative = inhibition” value is 8.36% (inactive).

As for `CC/C=C\CCOC(=O)C(C)C`, the “activity change, negative = inhibition” value was 0.696% (inactive).

Consider `O=[N+]([O-])c1ccc2nc[nH]c2c1`, for which the Potency result is “inactive”.

For the compound `COS(=O)(=O)O`, the “activity change, negative = inhibition” value is 0.551% (inactive).

As to `COc1cccc(OC)c1C(=O)O`, the “activity change, negative = inhibition” value is 6.86% (inactive).

`OCc1ccccc1`: the Potency entry is “inactive”.

For `C=CC(=O)NC(C)C`, the “activity change, negative = inhibition” value was 4.22% (inactive).

For the compound `Cn1c(=O)c2c(ncn2C)n(C)c1=O`, the Potency result is “inactive”.

With `C=CCOC(=O)CCCCCC`, the “activity change, negative = inhibition” value is -5.85% (inactive).

In the case of `NCc1cccc(CN)c1`, the Potency result was “inactive”.

Take `CC(=O)NC(Cc1ccccc1)C(=O)O` (stereo not given): the “activity change, negative = inhibition” value was -5.24% [at 42.4 µM] (inactive).

On to `N#Cc1cc(NC(=O)C(=O)O)c(Cl)c(NC(=O)C(=O)O)c1`, for which the “activity change, negative = inhibition” value is -0.563% [at 42.4 µM] (inactive).

`C=CCCCCCCCCCCCCCCCC`: the activity change, negative = inhibition was -13% [at 8.39 µM] (inactive).

In the case of `CC(=O)c1ccc2c(c1)CCCC2`, the “activity change, negative = inhibition” value is -1.31% (inactive).

With `Oc1ccc2cc(SSc3ccc4cc(O)ccc4c3)ccc2c1`, the “activity change, negative = inhibition” value is -2.74% (inactive).

As for `CC(O)Cn1cnc2c1c(=O)n(C)c(=O)n2C` (stereo not given), the “activity change, negative = inhibition” value was 0.158% [at 42.4 µM] (inactive).

Take `Cc1ccc2n[nH]nc2c1`: the “activity change, negative = inhibition” value was -13.6% (inactive).

In the case of `Cc1cc(C)c(C)c(O)c1`, the “activity change, negative = inhibition” value was -4.75% (inactive).

With `CC(C)CCOCCC(C)C`, the “activity change, negative = inhibition” value is 0.69% (inactive).

On to `CCN(Cc1cccc(S(=O)(=O)O)c1)c1ccccc1`, for which the “activity change, negative = inhibition” value was 18.1% (inactive).

Consider `NCc1ccccc1Sc1ccccc1CO`, for which the “activity change, negative = inhibition” value was 6.71% [at 42.4 µM] (inactive).

In the case of `C=C(C)C(=O)OCCNC(C)(C)C`, the “activity change, negative = inhibition” value is -0.618% (inactive).

`CCCSc1ccc2nc(NC(=O)OC)[nH]c2c1`: the Potency result is “inactive”.

`CCCOCCOCCO`: the “activity change, negative = inhibition” value was -4.15% (inactive).

On to `CC(=O)OCC(=O)[C@@]1(O)CC[C@H]2[C@@H]3CCC4=CC(=O)C=C[C@]4(C)[C@H]3[C@@H](O)C[C@@]21C`, for which the “activity change, negative = inhibition” value was 2.98% [at 42.4 µM] (inactive).

Turning to `O[C@@H]([C@H](O)[C@H](O)CBr)[C@H](O)CBr`, the “activity change, negative = inhibition” value is 2.57% (inactive).

`CCCCCCN`: the “activity change, negative = inhibition” value is -7.68% (inactive).
